In all, about 48,000 compounds went through this assay and about 13,000 (27%) showed an effect of 50% or more. This is one part of the list.
system: Wolbachia pipientis; test: Anti-Wolbachia Cell-Based Screen; assay type: functional; set-up: scale not given: in the data most compounds retested in dose-response had high values; settings: 5 µM

| SMILES | Percent Effect [%] |
| --- | --- |
| O=c1c2ccc(Cl)cc2ncn1CCCN1CCCCC1CO (stereo not drawn) | 62.54 |
| CCc1ncc(C(=O)N2CCC(O)(CN3CCOCC3)C(C)(C)C2)cn1 (stereo not drawn) | 21.42 |
| O=C(C1CCOCC1)N1CCN2C(=O)N(Cc3ccc(F)cc3)C[C@H]2C1 | -6.376 |
| Cc1csc(CNC(=O)N(C)Cc2ccc([S+](C)[O-])cc2)n1 (stereo not drawn) | -10.57 |
| O=C1c2cccnc2OC(CN2CCOCC2)CN1CC1CC1 (stereo not drawn) | 142 |
| O[C@@H]1C[C@@H](c2nc(-c3ccc(F)cc3)no2)N(C2CCOCC2)C1 | -13.07 |
| Cn1ccnc1CN1CCC(c2ccnc(-c3cccc(O)c3)c2)C1 (stereo not drawn) | 8.376 |
| CSCC(C)(O)CNc1ncccc1I (stereo not drawn) | 15.53 |
| Cc1cnc(C)c(-c2cccc(-c3ccn(CCN4CCCC4)n3)c2)n1 | 7.439 |
| O=C(O)C(F)(F)F.O=C1COC2(CCN(Cc3cccs3)CC2)CN1c1cncnc1 | 100.5 |
| CCc1cnc(C)nc1NCCC(=O)N1CCC(C)CC1 | -0.3722 |
| Cc1ccc(C(O)CNC(=O)CCCc2ccccn2)o1 (stereo not drawn) | -12.57 |
| CCCS(=O)(=O)c1ncc(CN2CCC(C)CC2)n1CC1CCCO1 (stereo not drawn) | -5.004 |
| Cl.OC[C@H]1CC[C@]2(CC1)CN(Cc1ccccc1F)Cc1ccccc1O2 | -7.813 |
| CC(C)c1ccn(C2(C(=O)O)CCN(c3cc(C(N)=O)ccn3)CC2)n1 | 10.23 |
| CN(C)c1cc2c(nn1)CCN(C(=O)c1cc3ccccc3o1)C2 | 1.758 |
| Cc1ncsc1CN1C[C@@H]2COC[C@]2(C(=O)NC2CC(F)(F)C2)C1.O=C(O)C(F)(F)F | 20.27 |
| COc1cccc(OCC2CCCN(C(C)=O)C2)c1 (stereo not drawn) | -1.082 |
| O=C(NC1CC1)[C@@H]1CCO[C@@H]2CCN(C3CCOCC3)C[C@@H]21.O=C(O)C(F)(F)F | -4.22 |
| O=C(c1ccccc1F)N1CCN(CCCn2cncn2)CC1 | -12.58 |
| Cn1ncc2c(=O)[nH]c(CN3CCCc4cc(F)ccc43)nc21 | -1.731 |

| SMILES | Percent Effect [%] |
| --- | --- |
| CC(=O)N1CCC2(CC1)COCCN2CCN(C)C.O=C(O)C(F)(F)F.O=C(O)C(F)(F)F | 6.129 |
| Cc1n[nH]c(C2CN(Cc3csc(C4CC4)n3)CCO2)n1 (stereo not drawn) | -12.76 |
| Cc1nn(C)c(C)c1CN(C(=O)c1cnc(O)cn1)C(C)C | -5.966 |
| CN(C)c1ccc(C(=O)N2CCN(Cc3cscn3)CC2)cn1 | 116 |
| O=C(Cn1cnc2ccccc2c1=O)Nc1cc(C2CC2)n[nH]1 | 0.387 |
| CN1CCC(CCNC(=O)c2ccc(N(C)S(C)(=O)=O)cc2Cl)CC1 | -5.905 |
| O=C(NC1CCN(C2CC2)CC1)NC1CCOc2ccc(Br)cc21 (stereo not drawn) | 24.64 |
| Cc1cc(C2CCCN(CCS(=O)(=O)c3ccccc3)C2)n[nH]1 (stereo not drawn) | 111.9 |
| Fc1ccccc1OC1CCN(CCn2cc3ccccc3n2)CC1 | 96.15 |
| CCN(CC)C(=O)CCNC(=O)N1CCC(c2ccccc2)C1 (stereo not drawn) | 4.092 |
| CC(C)COCC(NC(=O)Cc1ccn[nH]1)c1ccco1 (stereo not drawn) | -5.318 |
| Cn1cc(-c2csc(N3CCN(C(=O)OC(C)(C)C)CC3)n2)cn1 | 8.816 |
| Cn1c(-c2ccccc2Cl)nc2cc(C(=O)NCC3(C)COC3)cnc21 | 7.504 |
| CC(C)c1noc(CCC(=O)NC(C)c2nnc3n2CCCCC3)n1 (stereo not drawn) | -3.569 |
| CCCS(=O)(=O)N1CCC2(CCC(=O)N(CCc3cccnc3)C2)CC1 | -2.035 |
| O=C(O)C(F)(F)F.O=C(O)C(F)(F)F.O=C(c1ccncc1)N1CCN2C[C@H](Oc3cccc(F)c3)C[C@H]2C1 | 3.231 |
| O=C(NCC1(c2cccc(F)c2)CC1)N1CCC2(CCOC2)C1 (stereo not drawn) | -9.611 |
| COC(=O)c1ccc(N2CCN(C(=O)c3cnn(C)c3)C(C)C2)cc1 (stereo not drawn) | 5.538 |
| Cn1cc(-c2nc(CN3CCOC(Cn4cccn4)C3)cs2)cn1 (stereo not drawn) | 14.65 |
| O=C(CCc1nccs1)N1CCN(c2ncccn2)CC1 | -7.196 |
| O=C1NCCN2CCN(C(=O)Nc3ccc(-c4ccccc4)cc3)CC12 (stereo not drawn) | -8.363 |

| SMILES | Percent Effect [%] |
| --- | --- |
| CCOc1ccnc(N2CCN(C(=O)c3cccnc3O)CC2)n1 | -0.2095 |
| Cn1ncc(C(=O)O)c1C(=O)Nc1nc2ccc(Br)cc2s1 | 84.26 |
| Fc1ccc(OCCCN2CCOC(Cn3cncn3)C2)cc1 (stereo not drawn) | 3.822 |
| Cn1cc(C(=O)NC[C@@H]2OC[C@H]3CN(S(C)(=O)=O)CC[C@H]32)cn1 | -9.663 |
| CN1CCOC(CN(C(=O)CCCn2cccn2)c2nccs2)C1 (stereo not drawn) | 81.94 |
| CNC(=O)N1CCc2nc(C(=O)Nc3cccnc3)sc2CC1 | -5.762 |
| Cc1cc(CNc2ccnn2C)ccc1-n1cncn1 | 1.687 |
| O=C(NCC(O)c1ccsc1)Nc1cccs1 (stereo not drawn) | 136.4 |
| CSCCc1c(-c2ccccc2)ncn1CCNc1cccnc1 | -1.445 |
| COc1nccnc1-c1cc(NC2CCCC2)nc2[nH]ccc12 | -1.982 |
| COCC(=O)N1CCC(c2cccc(Cc3ccc(F)cc3)n2)CC1 | -12.66 |
| NC(=O)CCS(=O)(=O)Cc1ccc(OCC(F)(F)F)cc1 | -2.639 |
| Cc1cnn(CC2CN(Cc3nnc(-c4occc4C)o3)CCO2)c1 (stereo not drawn) | -2.933 |
| COCCn1cc(NCc2c[nH]nc2-c2ccc(OC)cc2)cn1 | -43.6 |
| CCn1nc(Br)nc1Sc1ccccc1NC(C)=O | 119.4 |
| C[C@]1(O)CN(Cc2cccc(C(=O)O)c2)CC[C@@H]1Oc1cccc(F)c1 | 113.2 |
| CCCn1nnc2c(sc3nc(N4CCOCC4)c4c(c32)CCC4)c1=O | 106.2 |
| Cc1cc2occ(CC(=O)N3CCC(O)(CN(C)C)C3)c2cc1Cl (stereo not drawn) | -55.74 |
| CC1COCCN1Cc1nc(Cc2ccccc2)no1 (stereo not drawn) | 106.6 |
| Cc1nc(N(C)C)nc(NCCc2cnccn2)c1C | 98.55 |
| CN(Cc1cc(-c2cccnc2)no1)C(=O)c1cccn1C | -14.42 |

— ChEMBL document CHEMBL3988442, “University of Dundee, Small-Polar-MMV Screening Library” (2021)
